The nature of assay [1]: OV-KATE Cancer Cell Toxicity qHTS against the NCATS CANVASS Library (AID 1347345). Also: potency is read from the fitted curve at half-maximal effect. In short, it runs like this:
(§1)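 Per well, 1000 cells; exposure 72 h with compound at 11 final concentrations; readout CellTiter-Glo luminescence.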
In general terms: qHTS replaces the single test concentration by a dilution series.

Assay [2] in a line: SW1088 Cancer Cell Toxicity qHTS against the NCATS CANVASS Library (AID 1347350). Also: nearly all actives have a fitted effect of over 75% in size. Also: potency is read from the fitted curve at half-maximal effect. The essentials: as §1
Assay [3] can be described thus: U-118MG Cancer Cell Toxicity qHTS against the NCATS CANVASS Library (AID 1347351). Also: potency is read from the fitted curve at half-maximal effect. The essentials:
as §1

Assay [4] in a line: COV-362 Cancer Cell Toxicity qHTS against the NCATS CANVASS Library (AID 1347352). Also: potency is read from the fitted curve at half-maximal effect. In short, it runs like this: (§2)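 qHTS cytotoxicity: compounds tested in 11 concentrations on 1000 seeded cells per well over 72 h; bortezomib served as control; signal from CellTiter-Glo luminescence.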
Assay [5] in a line: UWB1.289-WTBRCA1 Cancer Cell Toxicity qHTS against the NCATS CANVASS Library (AID 1347354). Also: potency is read from the fitted curve at half-maximal effect. The essentials: as §2
Assay [6] in a line: HEK293 12hr Apoptosis Induction qHTS against the NCATS CANVASS Library (AID 1347361). The essentials: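 Cells are seeded, dosed with an 11-point compound series and incubated 12 hours. Caspase-3/7 activity is detected by luminescent DEVD-substrate reagent after 15 minutes at room temperature.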
Assay [7] is described as follows: qHTS for Antimalaria activity screened against the NCATS CANVASS Library (AID 1347380). Also: nearly all actives have a fitted effect of over 40% in size. Also: potency is read from the fitted curve at half-maximal effect. The essentials:
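Growth inhibition of asexual erythrocytic P. falciparum Dd2 was quantified by SYBR Green DNA staining. Cultures grew 72 h with compound (11-point series) in hypoxic gas at 37C; lysis and staining lasted 18 h.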

Assay [8] is described as follows: qHTS assay for small molecule disruptors of mitochondrial membrane potential screened against the NCATS CANVASS Library (AID 1347389). Also: nearly all actives have a fitted effect of over 60% in size. Also: potency is read from the fitted curve at half-maximal effect. The essentials: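 Compounds tested in 11-point qHTS series on HepG2 cells for 1 hr; membrane-potential dye added for 30 min at 37C. Lower red-to-green ratio indicates loss of potential.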
The nature of assay [9]: Secretion counterscreen for inhibitors of the SERCaMP assay screened against the NCATS CANVASS Library (AID 1347390).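 Also: light from luciferase secreted into medium read as a measure of general secretion.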 Also: potency is read from the fitted curve at half-maximal effect. The essentials: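 SH-SY5Y-GLuc STOP cells; 4 h attach; cpds 0.001 - 77 uM (qHTS, 11 pts), 20 h 37C/5% CO2; coelenterazine in glow buffer; luminescence, 5 s exposure.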
For orientation: A counterscreen serves to expose hits that act by an unwanted route or on another target.

Assay [10] is described as follows: qHTS for activators of Nrf2/ARE signaling pathway screened against the NCATS CANVASS Library (AID 1347391). Also: nearly all actives have a fitted effect of over 60% in size. Also: potency is read from the fitted curve at half-maximal effect. In short, it runs like this:
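Cells carrying an ARE-driven beta-lactamase reporter (HepG2 background) are dosed for 16 h, then stained with CCF4. Cell viability in the same wells is measured by CellTiter-Glo luminescence.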

Assay [11] can be described thus: qHTS for activators of dead-cell proteases activity screened against the NCATS CANVASS Library (AID 1347392).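 Also: luminescence from protease leaking out of membrane-damaged cells cleaving impermeant substrate; rising signal means more cytotoxicity.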 The essentials:
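HepG2 cells, 2000/well, attached 18 h at 37C, then exposed to compounds (11-point qHTS) for 5 h. Dead-cell protease release read as luminescence from cell-impermeant AAF-aminoluciferin substrate after 15 min at room temperature.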

Assay [12] in a line: qHTS for inhibitors of ER calcium dysfunction: SERCaMP assay screened against the NCATS CANVASS Library (AID 1347393). Also: nearly all actives have a fitted effect of over 40% in size. Also: potency is read from the fitted curve at half-maximal effect. The essentials:
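SH-SY5Y GLuc-SERCaMP, 1000 cells/well, 4 h attach; cpd 16 h, 37C/5% CO2; thapsigargin (added as 6x 600 nM) 4 h; coelenterazine; luminescence. Reduced reporter release = ER Ca stabilization.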

The nature of assay [13]: qHTS for inhibitors of Wild type Zika virus screened against the NCATS CANVASS Library (AID 1347396).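 Also: ATP luminescence of surviving cells so rescue from viral cell killing; series mostly up to about 46 µM.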 The essentials: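 Luminescent CellTiter Glo read-out of virus-induced cytotoxicity, 72 h post-infection, in Vero 766 cells. Compounds were tested at 11 concentrations; uninfected, vehicle-treated wells defined 100% inhibition.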
A short description of assay [14]: UWB1.289 Cancer Cell Toxicity qHTS against the NCATS CANVASS Library (AID 1347347). Also: nearly all actives have a fitted effect of over 60% in size. Also: potency is read from the fitted curve at half-maximal effect. In short, it runs like this:
as §1

Assay [15] is described as follows: OV-SAHO Cancer Cell Toxicity qHTS against the NCATS CANVASS Library (AID 1347348). Also: nearly all actives have a fitted effect of over 55% in size. Also: potency is read from the fitted curve at half-maximal effect. The essentials:
as §1

The nature of assay [16]: HPAF-II 12hr Apoptosis Induction qHTS against the NCATS CANVASS Library (AID 1347358). In short, it runs like this: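 Apoptosis in HPAF-II pancreatic cancer cells is scored as caspase 3/7 luminescence following a 12-hour exposure to an 11-point compound series.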
The nature of assay [17]: KB-8-5-11 Cancer Cell Toxicity qHTS against the NCATS CANVASS Library (AID 1347364). Also: nearly all actives have a fitted effect of over 75% in size. Also: potency is read from the fitted curve at half-maximal effect. In short, it runs like this:
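Natural products were titrated in 11 points onto KB-8-5-11 cells, 500 per well, and cytotoxicity was scored from CellTiter-Glo luminescence after 72 hr culture.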

Assay [18] can be described thus: qHTS for Hypoxia signaling pathway (HIF-1) agonists against the NCATS CANVASS Library (AID 1347375). The essentials: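 Inducers of HIF-1 signaling were detected in ME-180 cells bearing an HRE-driven beta-lactamase reporter after 17 h compound exposure. Activity came from CCF4-AM FRET emission ratio (460/530 nm) in qHTS format.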
Assay [19] can be described thus: Redox Reaction Profiling qHTS: Assay Interference Panel against the NCATS CANVASS Library (AID 1347401). Also: potency is read from the fitted curve at half-maximal effect. In short, it runs like this: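 Compounds in 11-point series incubated with 5 uM resazurin and 200 uM DTT in 50 mM HEPES pH 7.3, 50 mM NaCl. Resorufin fluorescence (Ex 525/Em 598) read before and after 15 min in the dark.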
Assay [20] can be described thus: HPAF-II Cancer Cell Toxicity qHTS against the NCATS CANVASS Library (AID 1347346). Also: nearly all actives have a fitted effect of over 55% in size. Also: potency is read from the fitted curve at half-maximal effect. The essentials: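 Cytotoxicity in HPAF-II pancreatic cancer cells: 72 h treatment across 11 concentrations, ATP-based CellTiter-Glo luminescence endpoint.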

Records with an inconclusive call do not appear. Active and inactive are the calls of the source. Calls follow the shape of the dose curve; as a rule, active = well fitted curve in the direction sought with a large enough effect; inconclusive = small, poorly fitted or top-dose-only effect, or another doubt; inactive = no such curve, though single readings can be large; an effect the other way counts as inactive or inconclusive.

Take `CC(=O)O[C@H]1c2ccccc2-c2c3c(cc4c2[C@@H]1N(C(C)=O)CC4)OCO3`: the Potency entry in assay [1], in assay [3], in [4], in assay [5], in assay [7] and in [8] was “inactive” throughout. Besides, the Potency result in [9] and in assay [11] was “inactive” throughout. The figures for the Potency in assay [2], in [10] and in [12] were 26.6 µM (active), 8.31 µM (active) and 34.3 µM (active), respectively. For the same compound, the compound was called inactive in assay [6] and in assay [13].

`COc1cc2c(c(O)c1O)C(=O)c1c(coc1C)C2=O`: the Potency in assay [1] is 6.66 µM (active); in assay [14] it was 13.3 µM (active); in [15], 4.2 µM (active); in [2], 9.43 µM (active); in assay [3], 21.1 µM (active); in assay [4], 13.3 µM (active). In addition, the Potency in assay [5] is 18.8 µM (active); in assay [7] it was 10.6 µM (active); in assay [8], 10.5 µM (active); in [9] it was 27.2 µM (active); in assay [19] it was 0.764 µM (active). In addition, the Potency result in assay [16], in [17], in assay [11] and in [12] was “inactive” in each case. The compound was called inactive in [6], in [18] and in assay [13].

For `O=C1CC2OCC=C3CN4C5CC3C2[C@@H]2N1c1ccccc1[C@]52C[C@@H]4C1=C[C@H]2C3CC4N(CC[C@@]45c4ccccc4N(C1=O)[C@@H]25)C/C3=C/CO` (stereo partly drawn), the Potency result in [1], in assay [5], in assay [16], in [8], in assay [9] and in assay [19] was “inactive” each time. The Potency in [20] is 21.1 µM (active); in [17], 18.7 µM (active); in assay [7], 2.36 µM (active); in assay [10], 1.66 µM (active). Besides, the outcome in assay [18] and in assay [13] was inactive.

As for `CC(C)=CCC[C@]12c3cc4c(cc3CC[C@@]1(C)[C@H](C)CC[C@@H]2O)[nH]c1ccccc14`, the Potency entry in assay [1], in [3], in assay [4], in assay [5], in [16] and in assay [9] was “inactive” in each case. The Potency entry in [10] and in assay [11] was “inactive” throughout. Also, the compound was classed as inactive in assay [6], in assay [18] and in [13]. Besides, in assay [8], the Potency was 20.9 µM (active).

Turning to `C=C[C@@]1(C)CC[C@@H]([C@H](C)C(=O)/C=C/C(C)(C)O)O1`, the Potency entry in assay [1], in assay [2], in assay [3], in assay [5], in [7] and in assay [8] was “inactive” throughout. The Potency result in [9] is “inactive”. The compound was called inactive in [6], in assay [18] and in [13]. Further, the Potency in assay [10] was 13.2 µM (active).

As for `CC[C@H]1[C@H](C)[C@H](c2cc(OC)c(OC)cc2OC)[C@@H](C)[C@H](c2cc(OC)c(OC)cc2OC)[C@@]12C=C(OC)C(=O)C=C2OC`, the Potency result in assay [1], in assay [5], in assay [16], in assay [9], in [11] and in [19] was “inactive” throughout. In addition, the Potency in assay [15] was 21.1 µM (active); in [2], 18.8 µM (active); in [7], 1.88 µM (active); in [10] it was 14.8 µM (active). Also, the compound was classed as inactive in assay [18] and in assay [13].

Regarding `C/C=C(/C)c1c(Cl)c(O)c(C)c2c1Oc1c(Cl)c(O)c(Cl)c(C)c1C(=O)O2`, the Potency entry in assay [1], in assay [15], in [3], in assay [4], in [5] and in assay [16] was “inactive” each time. The Potency result in assay [7], in assay [9], in assay [10], in assay [12] and in [19] was “inactive” each time. For the same compound, the results for the Potency in [2] and in assay [8] were 18.8 µM (active) and 8.31 µM (active), respectively. Besides, the outcome in assay [6] and in [18] was inactive.

Take `C=C(C)CC[C@H](Cc1c(O)cc(O)c2c1O[C@H](c1ccc(O)cc1)CC2=O)C(=C)C`: the Potency result in assay [1], in assay [20], in assay [3], in assay [4], in assay [5] and in assay [16] was “inactive” each time. Also, the Potency entry in assay [7], in assay [9], in [11] and in assay [19] was “inactive” in each case. Besides, the Potency in assay [2] was 23.7 µM (active); in assay [8], 8.31 µM (active). Further, the compound was classed as inactive in assay [6].

Turning to `C=C1CC[C@@H](Br)C(C)(C)[C@]12CC=C(C)C(=O)C2`, the Potency result in [1], in assay [14], in assay [15], in assay [3], in [4] and in [5] was “inactive” each time. The Potency result in assay [17], in assay [7], in [9], in assay [11] and in [19] was “inactive” throughout. Besides, the compound was classed as inactive in [6], in assay [18] and in assay [13]. The Potency in assay [10] was 16.6 µM (active).

As to `C/C=C(/C)c1c(Cl)c(OC)c(C)c2c1Oc1c(Cl)c(O)c(Cl)c(C)c1C(=O)O2`, the Potency result in assay [1], in assay [3], in assay [4], in assay [7], in [9] and in assay [10] was “inactive” throughout. In addition, the Potency result in assay [12] and in assay [19] was “inactive” in each case. Besides, the Potency was 13.3 µM (active) in [20], 13.3 µM (active) in [2] and 2.63 µM (active) in assay [8].

Consider `C=CC(CCCCC)C1C(=O)NC(=O)C1C(=O)C1C(/C=C/C)C=CC2CC(C(=O)O)CC(C)C21` (stereo not drawn), for which the Potency result in [1], in assay [4], in assay [16], in [9], in assay [11] and in assay [12] was “inactive” each time. In addition, the Potency result in assay [19] was “inactive”. The Potency is 9.43 µM (active) in assay [20], 9.43 µM (active) in assay [2], 21.1 µM (active) in assay [3] and 3.31 µM (active) in assay [10]. The call in assay [18] was inactive.

Regarding `C=C1CC[C@@H](O[C@H]2C[C@@](O)([C@H](C)NC(=O)c3[nH]c(C)c(Cl)c3Cl)[C@H](O)[C@@H](C)O2)[C@@H]2C=C[C@H](C)C(/C(O)=C3/C(=O)[C@H](C(C)C)N([C@@H]4O[C@H](C)[C@H](OC(N)=O)[C@H](OC(C)=O)[C@@H]4OC)C3=O)[C@@H]12` (stereo partly drawn), the Potency result in assay [1], in [3], in assay [4], in assay [5], in assay [16] and in assay [17] was “inactive” throughout. Further, the Potency entry in [9], in assay [10] and in [12] was “inactive” in each case. Further, the results for the Potency in assay [2] and in [8] were 5.95 µM (active) and 16.6 µM (active), respectively. Further, the call in assay [18] and in assay [13] was inactive.

Take `C[C@]12CCC[C@](C)(C(=O)O)[C@@H]1CC[C@@]1(C)c3cocc3CC[C@H]21`: the Potency result in assay [1], in assay [14], in assay [15], in assay [2], in [3] and in assay [4] was “inactive” throughout. For the same compound, the Potency result in assay [5], in assay [16], in [17], in assay [8], in assay [9] and in assay [11] was “inactive” in each case. The Potency entry in [12] and in assay [19] was “inactive” in each case. Also, the call in assay [18] and in assay [13] was inactive.
